The source of these data is PubChem BioAssay (EPA / NIEHS).

Experiment [1] can be described thus: CCTE_Mundy_HCI_Cortical_Synap_Neur_Matur_SynapseCount: CCTE's Synaptogenesis and Neurite Maturation Assay in rat cortical cells for Synapse Count, Mundy Lab (AID 2284218). Summed up:
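High-content imaging of synaptophysin puncta per MAP2-positive neuron (Hoechst nuclei) in rat cortical cells exposed DIV 7–12 after glial arrest with AraC at DIV 5; decrease relative to DMSO scored.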

The nature of experiment [2]: CCTE_Mundy_HCI_Cortical_Synap_Neur_Matur_NeuriteCount: CCTE's Synaptogenesis and Neurite Maturation Assay in rat cortical cells for Neurite Count, Mundy Lab (AID 2284222). Summed up:
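Chemical exposure runs DIV 7–12 in rat cortical cultures, glia suppressed by AraC at DIV 5; measurement is at DIV 12. Imaging-derived neurite counts are fitted against DMSO baseline.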

Experiment [3] can be described thus: CCTE_Mundy_HCI_Cortical_Synap_Neur_Matur_CellBodySpotCount: CCTE's Synaptogenesis and Neurite Maturation Assay in rat cortical cells for Cell Body Spot Count, Mundy Lab (AID 2284223). Summed up:
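Rat primary cortical cultures received AraC at DIV 5 to arrest glia, were dosed with chemical at DIV 7 with media change, and were fixed at DIV 12 (288.33 h). Synaptophysin puncta on MAP2-positive cell bodies per neuron were counted by high-content imaging versus DMSO.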

Experiment [4] can be described thus: CCTE_Mundy_HCI_hNP1_Pro_ResponderAvgInten: CCTE's Proliferation Assay in human neuroprogenitor cells, Mundy Lab (AID 2284224; active means hit-call score of the fitted dose curve at least 0.9, where 1 is the maximum). Summed up: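 Proliferation was scored as BrdU labelling intensity in human neural progenitors derived from WA09 embryonic cells, measured 26.25 hours after chemical dosing. Activity was fitted relative to DMSO.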
Experiment [5] in a line: UKN2_HCS_IMR90_cell_viability: Viability Assessment in the University of Konstanz (UKN) Leist Lab Neural Crest Cell Migration Assay in human induced IMR90 Pluripotent Stem Cells (UKN2) (AID 2284233).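 Further: cells exposed to compound for 24 h after a 24 h migration phase.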 The method, boiled down: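 After calcein-AM/Hoechst staining, viability is quantified by high-content fluorescence imaging, relative to DMSO, in iPSC (IMR90)-derived neural crest cells. Exposure lasts 24 h, starting after a 24 h migration period on PLO/laminin/fibronectin coating.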

Experiment [6] in a line: CCTE_Mundy_HCI_Cortical_NOG_NeuronCount: CCTE's Neurite Outgrowth Assay in rat cortical cells for Neuron Count, Mundy Lab (AID 2284236; active means hit-call score of the fitted dose curve at least 0.9, where 1 is the maximum;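 further: neurons counted by imaging betaIII-tubulin and Hoechst stained cortical cells; cells exposed to compound for about 48 hours before fixation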). Summed up:
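Read-out: neuron number by high-content imaging of betaIII-tubulin (Alexa Fluor-488) and Hoechst-labelled rat primary cortical cells.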

The nature of experiment [7]: CCTE_Mundy_HCI_Cortical_NOG_BPCount: CCTE's Neurite Outgrowth Assay in rat cortical cells for Branch Point Count, Mundy Lab (AID 2284237).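 Further: branch points counted about two days after chemical exposure.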 Summed up:
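Measured 50.33 h after dosing, this morphology endpoint uses rat primary cortical cultures labelled for betaIII-tubulin. Branch points are quantified by high-content imaging, with DMSO as negative control and baseline.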

Experiment [8] is described as follows: CCTE_Mundy_HCI_hNP1_Casp3_7: CCTE's Caspase-Glo 3/7 Assay in human neuroprogenitor cells for Apoptosis, Mundy Lab (AID 2284240). The method, boiled down:
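Apoptosis is scored by activated caspase-3/7 luminescence in WA09-derived neural progenitor cells, measured 26.5 h after chemical dosing. Values represent gain of signal relative to DMSO vehicle.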

Experiment [9] in a line: CCTE_Mundy_HCI_hNP1_CellTiter: CCTE's Cell Titer-Glo 2 Assay in human neuroprogenitor cells for Viability, Mundy Lab (AID 2284241; active means hit-call score of the fitted dose curve at least 0.9, where 1 is the maximum). The method, boiled down:
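Human neural progenitor cells (hNP1, WA09-derived) were plated on poly-L-ornithine/laminin and grown 40 to 44 hours at 37 °C, 5% CO2 before chemical addition. Twenty-four hours later, ATP was measured by CellTiter-Glo luminescence; loss of signal versus DMSO indicates reduced viability.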
For orientation: In ATP-based viability assays light output follows the ATP content of the culture.

Experiment [10] is described as follows: CCTE_Mundy_HCI_Cortical_Synap_Neur_Matur_NeuronCount: CCTE's Synaptogenesis and Neurite Maturation Assay in rat cortical cells for Neuron Count, Mundy Lab (AID 2284242; active means hit-call score of the fitted dose curve at least 0.9, where 1 is the maximum;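 further: hits reduce neuron count versus DMSO baseline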). The method, boiled down:
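Neuron counts come from automated high-content imaging of Hoechst nuclei and MAP2/synaptophysin immunostaining at DIV 12, with loss of signal judged against DMSO. Cultures of rat cortical cells had glial growth arrested by AraC at DIV 5; chemical exposure began DIV 7.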

A short description of experiment [11]: IUF_NPC2c_oligodendrocyte_migration_120hr: Leibniz Research Institute for Environmental Medicine (IUF) 120-hour Neural Progenitor Cell Migration Assay for Oligodendrocyte Migration (NPC2c) (AID 2284297).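 Further: O4-positive oligodendrocyte migration distance divided by radial glia migration distance.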 The method, boiled down: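 Human fetal cortex-derived neural progenitor spheres (0.3 mm) were plated on poly-D-lysine/laminin in N2 differentiation medium and exposed to 7 concentrations for 120 h, with half-medium renewal at day 3. Oligodendrocyte migration distance was normalized to radial glia migration, relative to DMSO.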

Experiment [12] is described as follows: IUF_NPC2a_radial_glia_migration_120hr: Leibniz Research Institute for Environmental Medicine (IUF) 120-hour Neural Progenitor Cell Migration Assay for Radial Glia Migration (NPC2a) (AID 2284298). Summed up: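 Single 0.3 mm primary human fetal-cortex (GW 16-19) NPC spheres were plated on poly-D-lysine/laminin in N2 differentiation medium and exposed from day 0 for 120 h, half-medium refreshed day 3. Migration distance came from Hoechst nuclei-density imaging, relative to DMSO.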

The nature of experiment [13]: IUF_NPC2b_neuronal_migration_120hr: Leibniz Research Institute for Environmental Medicine (IUF) 120-hour Neural Progenitor Cell Migration Assay for Neuron Migration (NPC2b) (AID 2284300). The method, boiled down: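 Primary human fetal cortex neural progenitor spheres (0.3 mm) plated on poly-D-lysine/laminin in N2 differentiation medium, exposed 120 h with half-medium refresh at day 3. TUBB3-stained neuron distance from sphere core, normalized to radial glia migration, versus DMSO.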

Experiment [14] is described as follows: IUF_NPC3_neuronal_differentiation_120hr: Leibniz Research Institute for Environmental Medicine (IUF) 120-hour Neuronal Differentiation Assay (NPC3) (AID 2284301). The method, boiled down:
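Value is percent TUBB3-positive neurons among Hoechst-stained nuclei in the migration area, scored by trained CNN after 120 h differentiation. Primary hNPC spheres on poly-D-lysine/laminin, N2 medium, continuous dosing from day 0, half-refeed day 3; DMSO reference.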

The nature of experiment [15]: IUF_NPC4_neurite_length_120hr: Leibniz Research Institute for Environmental Medicine (IUF) 120-hour Neuronal Morphology Assay for Neurite Length (NPC4) (AID 2284302). Summed up: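 Neurite length, the mean in um across TUBB3-stained neurons, is derived by skeletonization of high-content images after 120 h differentiation. Compound exposure, 7 concentrations plus solvent control, ran from plating of hNPC spheres on poly-D-lysine/laminin, with medium half-replaced on day 3.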

A short description of experiment [16]: IUF_NPC5_oligodendrocyte_differentiation_120hr: Leibniz Research Institute for Environmental Medicine (IUF) 120-hour Oligodendrocyte Differentiation Assay (NPC5) (AID 2284304; active means hit-call score of the fitted dose curve at least 0.9, where 1 is the maximum;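 further: primary human fetal neural progenitor spheres plated to migrate and differentiate; share of O4-positive cells among Hoechst nuclei found by CNN image analysis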). Summed up:
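Primary human fetal (GW 16-19) neural progenitor spheres (0.3 mm) plated on poly-D-lysine/laminin in N2 differentiation medium, exposed from day 0 for 120 h with half-medium refresh at day 3; O4-positive cells as percent of Hoechst nuclei, CNN-identified, versus DMSO.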

A short description of experiment [17]: IUF_NPC4_neurite_area_120hr: Leibniz Research Institute for Environmental Medicine (IUF) 120-hour Neuronal Morphology Assay for Neurite Area (NPC4) (AID 2284305; active means hit-call score of the fitted dose curve at least 0.9, where 1 is the maximum). The method, boiled down: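 Neurite area (pixels, nuclei excluded) of TUBB3-positive neurons from hNPC spheres differentiating 5 days under continuous exposure at 37 C, 5% CO2. High-content imaging; loss of signal versus DMSO control across 7 concentrations.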

The nature of experiment [18]: IUF_NPC2-5_cytotoxicity_72hr: Cytotoxicity Assessment at 72 hours in the Leibniz Research Institute for Environmental Medicine (IUF) Neural Progenitor Cell Migration and Differentiation Assay for Cytotoxicity (NPC2-5) (AID 2284306; active means hit-call score of the fitted dose curve at least 0.9, where 1 is the maximum;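 further: LDH release into supernatant measured by resorufin fluorescence marking membrane damage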). The method, boiled down: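 Membrane-integrity cytotoxicity at 72 h, read as LDH-driven resorufin fluorescence in supernatant. hNPC spheres from fetal cortex differentiate on coated plates in N2 medium, 37C, 5% CO2; seven serial compound concentrations plus solvent control (DMSO ≤0.1%).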

A short description of experiment [19]: IUF_NPC2-5_cytotoxicity_120hr: Cytotoxicity Assessment at 120 hours in the Leibniz Research Institute for Environmental Medicine (IUF) Neural Progenitor Cell Migration and Differentiation Assay (NPC2-5) (AID 2284307; active means hit-call score of the fitted dose curve at least 0.9, where 1 is the maximum). The method, boiled down: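 Human fetal neural progenitor spheres (0.3 mm, GW 16-19 cortex) were plated on poly-D-lysine/laminin in N2 differentiation medium and exposed for 120 h, with half-medium refresh at day 3. LDH release into supernatant was read by resorufin fluorescence.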

The nature of experiment [20]: IUF_NPC2-5_cell_number_120hr: Cell Number Assessment at 120 hours in the Leibniz Research Institute for Environmental Medicine (IUF) Neural Progenitor Cell Migration and Differentiation Assay (NPC2-5) (AID 2284308).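 Further: count of Hoechst-stained nuclei in migration zone around plated human neural progenitor spheres.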 The method, boiled down:
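Primary human fetal neural progenitor spheres (GW 16-19, 0.3 mm) plated on poly-D-lysine/laminin in N2 differentiation medium, exposed from day 0 for 120 h with half-medium refresh at day 3; Hoechst-positive nuclei counted in migration area versus DMSO control.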

Experiment [21] is described as follows: IUF_NPC2-5_viability_120hr: Viability Assessment at 120 hours in the Leibniz Research Institute for Environmental Medicine (IUF) Neural Progenitor Cell Migration and Differentiation Assay (NPC2-5) (AID 2284312). Summed up:
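Alamar blue resorufin fluorescence read after 5 days of differentiation, with compound present from day 0 and replenished at day 3. Primary hNPC spheres on laminin-coated plates, 37C; seven concentrations plus solvent control, fitted against DMSO.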

A short description of experiment [22]: CCTE_Mundy_HCI_iCellGluta_NOG_NeuriteLength: CCTE's Neurite Outgrowth Assay in iCellGluta cells for Neurite Length, Mundy Lab (AID 2284318; active means hit-call score of the fitted dose curve at least 0.9, where 1 is the maximum). The method, boiled down:
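Automated high-content imaging of betaIII-tubulin (Alexa Fluor-488) and Hoechst-stained cells gave neurite length, normalized to the DMSO baseline.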

A short description of experiment [23]: IUF_NPC1_cytotoxicity_72hr: Cytotoxicity Assessment at 72 hours in the Leibniz Research Institute for Environmental Medicine (IUF) Neural Progenitor Cell Proliferation Assay (NPC1) (AID 2284332; active means hit-call score of the fitted dose curve at least 0.9, where 1 is the maximum;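 further: rising LDH signal means more cytotoxicity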). The method, boiled down:
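Cytotoxicity by LDH membrane-integrity assay on medium supernatants, fluorescence via resazurin reduction, after 3-day single exposure of primary hNPC spheres at 37C, pH 7.2-7.6 with growth factors. Fitted upward against baseline.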

Experiment [24] can be described thus: CCTE_Mundy_HCI_iCellGluta_NOG_NeuriteCount: CCTE's Neurite Outgrowth Assay in iCellGluta cells for Neurite Count, Mundy Lab (AID 2284342; active means hit-call score of the fitted dose curve at least 0.9, where 1 is the maximum;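 further: chemical exposure about 48 hours starting 2 hours after plating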).

Records with an inconclusive call do not appear. Activity calls are given as the source filed them. How the source made its calls, unless noted: active means hit-call score of the fitted dose curve at least 0.9, where 1 is the maximum; inactive means score below 0.9.

Take `CC1(C)C(C=C(Cl)Cl)C1C(=O)O[C@H](C#N)c1cccc(Oc2ccccc2)c1` (some centres undefined): the AC50 was 10.9 µM (active) in [1]; 12.3 µM (active) in experiment [2]; 12 µM (active) in experiment [3]; 23.3 µM (active) in experiment [4]; 80 µM (active) in experiment [7]; 29.3 µM (active) in [8]. Also, the AC50 in experiment [10] was 10.1 µM (active); in [14], 0.851 µM (active); in experiment [16], 1.32 µM (active). The compound was called inactive in experiment [5], in experiment [6], in experiment [9], in experiment [11], in [12] and in [13]. The result in experiment [15], in experiment [17], in experiment [18], in experiment [19], in experiment [20] and in experiment [21] was inactive. The call in experiment [22], in experiment [23] and in experiment [24] was inactive.

For orientation: AC50 means the midpoint of the concentration-response curve, whichever way the signal moves.
